Our source for the outcome and AC50 values is PubChem BioAssay (EPA / NIEHS).

The source made the active and inactive calls. How the source made its calls: active means hit-call score of the fitted dose curve at least 0.9, where 1 is the maximum; inactive means score below 0.9.

Read-out in test [1]: Macrophage colony-stimulating factor (MCSF), CSF1 (gene 1435)
Put plainly: BSK_hDFCGF_MCSF: BioMAP Diversity Plus: hDFCGF Assay for Macrophage colony-stimulating factor (MCSF) Biomarker Activity (AID 2283060). The following applies: primary human foreskin fibroblasts; actives raise or lower the signal. Summed up: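 ELISA read-out of M-CSF in human dermal foreskin fibroblast cultures, 24 h after chemical dosing; gain or loss of signal fitted bidirectionally relative to DMSO baseline.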

A short description of test [2]: BSK_hDFCGF_SRB: Viability Assessment in the BioMAP Diversity Plus: hDFCGF Assay (AID 2283061).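 Further: cells exposed to compound for 24 h before the read.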 As to conditions: primary human foreskin fibroblasts. In short, it runs like this:
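Primary human foreskin fibroblasts; 24 h post-dose; fixed 10% TCA, stained 0.1% SRB, A560 read; total protein as overt cytotoxicity measure; curves fit bidirectionally vs DMSO control.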

Read-out in test [3]: TIMP metallopeptidase inhibitor 1 (TIMP1), TIMP1 (gene 7076)
Put plainly: BSK_hDFCGF_TIMP1: BioMAP Diversity Plus: hDFCGF Assay for TIMP metallopeptidase inhibitor 1 (TIMP1) Biomarker Activity (AID 2283062). The following applies: primary human foreskin fibroblasts; actives raise or lower the signal. Summed up:
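ELISA readout of TIMP-1 from human dermal foreskin fibroblast cultures 24 h post-dosing. Curves were fitted in both directions against DMSO baseline, with SRB total-protein staining in parallel cultures as a cytotoxicity check.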

Read-out in test [4]: Monokine induced gamma interferon (MIG), CXCL9 (gene 4283)
As to the kind of experiment: BSK_hDFCGF_MIG: BioMAP Diversity Plus: hDFCGF Assay for Monokine induced gamma interferon (MIG) Biomarker Activity (AID 2283063). As to conditions: primary human foreskin fibroblasts; actives raise or lower the signal. Summed up: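 Fibroblasts (human foreskin, primary) dosed, 24 h, MIG by ELISA; fit bidirectional vs DMSO.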

Read-out in test [5]: Vascular cell adhesion molecule 1 (VCAM1), VCAM1 (gene 7412)
As to the kind of experiment: BSK_hDFCGF_VCAM1: BioMAP Diversity Plus: hDFCGF Assay for Vascular cell adhesion molecule 1 (VCAM1) Biomarker Activity (AID 2283065). The following applies: primary human foreskin fibroblasts; actives raise or lower the signal. In short, it runs like this:
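ELISA read-out of VCAM-1 on human skin fibroblasts, 24 h post-dose; gain or loss of signal fitted bidirectionally against DMSO baseline.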

Read-out in test [6]: Plasminogen activator inhibitor-1 (PAI1), SERPINE1 (gene 5054)
As to the kind of experiment: BSK_hDFCGF_PAI1: BioMAP Diversity Plus: hDFCGF Assay for Plasminogen activator inhibitor-1 (PAI1) Biomarker Activity (AID 2283066). The following applies: primary human foreskin fibroblasts; actives raise or lower the signal. Summed up: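 Human foreskin fibroblasts in the hDFCGF system were dosed with compound for 24 h; PAI-1 was quantified by ELISA. Bidirectional curve fitting used DMSO as negative control and baseline.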

Read-out in test [7]: Intercellular Adhesion Molecule 1 (ICAM1), ICAM1 (gene 3383)
Put plainly: BSK_KF3CT_ICAM1: BioMAP Diversity Plus: KF3CT Assay for Intercellular Adhesion Molecule 1 (ICAM1) Biomarker Activity (AID 2283067). The following applies: primary human keratinocytes with fibroblasts; actives raise or lower the signal. Summed up: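 ELISA readout of ICAM-1; KF3CT human skin co-culture (keratinocytes + foreskin fibroblasts), 24 h post-dose; gain/loss fit vs DMSO baseline.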

Read-out in test [8]: Interferon-gamma inducible Protein 10 (IP10), CXCL10 (gene 3627)
As to the kind of experiment: BSK_KF3CT_IP10: BioMAP Diversity Plus: KF3CT Assay for Interferon-gamma inducible Protein 10 (IP10) Biomarker Activity (AID 2283068). The following applies: primary human keratinocytes with fibroblasts; actives raise or lower the signal. In short, it runs like this:
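In a primary skin co-culture of keratinocytes and fibroblasts, IP-10 is quantified by ELISA at 24 h after dosing. SRB staining of parallel wells monitors overt toxicity. Curves are fitted both directions against DMSO.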

A short description of test [9]: BSK_KF3CT_SRB: Viability Assessment in the BioMAP Diversity Plus: KF3CT Assay (AID 2283069).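 Further: total protein by sulforhodamine B staining as a cytotoxicity measure; read 24 h after compound addition.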 The following applies: primary human keratinocytes with fibroblasts. In short, it runs like this:
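Human keratinocyte and foreskin fibroblast co-culture exposed to chemical for 24 h. Total protein measured in parallel cultures by 0.1% sulforhodamine B staining after 10% TCA fixation, read at 560 nm; bidirectional fit relative to DMSO.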

Read-out in test [10]: Interleukin-1 alpha (IL1a), IL1A (gene 3552)
As to the kind of experiment: BSK_KF3CT_IL1a: BioMAP Diversity Plus: KF3CT Assay for Interleukin-1 alpha (IL1a) Biomarker Activity (AID 2283070). As to conditions: primary human keratinocytes with fibroblasts; actives raise or lower the signal. Summed up:
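Primary human keratinocyte plus foreskin fibroblast co-culture, dosed and measured at 24 h in 96-well plates. IL-1a level quantified by ELISA; bidirectional fit relative to DMSO.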

Read-out in test [11]: TIMP metallopeptidase inhibitor 2 (TIMP2), TIMP2 (gene 7077)
Put plainly: BSK_KF3CT_TIMP2: BioMAP Diversity Plus: KF3CT Assay for TIMP metallopeptidase inhibitor 2 (TIMP2) Biomarker Activity (AID 2283071). As to conditions: primary human keratinocytes with fibroblasts; actives raise or lower the signal. Summed up: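 Human primary keratinocyte/foreskin fibroblast co-culture dosed with chemical and sampled at 24 h. TIMP-2 levels quantified by ELISA; bidirectional fitting against DMSO negative control as baseline.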

Read-out in test [12]: Transforming growth factor beta 1 (TGFb1), TGFB1 (gene 7040)
Put plainly: BSK_KF3CT_TGFb1: BioMAP Diversity Plus: KF3CT Assay for Transforming growth factor beta 1 (TGFb1) Biomarker Activity (AID 2283072). As to conditions: primary human keratinocytes with fibroblasts; actives raise or lower the signal. Summed up: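 Human keratinocyte plus foreskin fibroblast primary co-culture, dosed with chemical for 24 h. TGF-b1 quantified by ELISA. Activity fitted bidirectionally against DMSO negative control as baseline.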

Read-out in test [13]: C-C motif chemokine 2 (Homo sapiens) (UniProt P13500)
As to the kind of experiment: BSK_KF3CT_MCP1: BioMAP Diversity Plus: KF3CT Assay for Monocyte Chemoattractant Protein 1 (MCP1/CCL2) Biomarker Activity (AID 2283073). As to conditions: primary human keratinocytes with fibroblasts; actives raise or lower the signal. Summed up:
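KF3CT skin co-culture (keratinocytes/foreskin fibroblasts), 24 h post-dose; MCP-1 by ELISA; gain/loss of signal fit bidirectionally vs DMSO baseline.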

Read-out in test [14]: Matrix Metallopeptidase 9 (MMP9), MMP9 (gene 4318)
As to the kind of experiment: BSK_KF3CT_MMP9: BioMAP Diversity Plus: KF3CT Assay for Matrix Metallopeptidase 9 (MMP9) Biomarker Activity (AID 2283074).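 On AC50: MMP9 protein level quantified by ELISA in the co-culture.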 As to conditions: primary human keratinocytes with fibroblasts; actives raise or lower the signal. Summed up: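 Human keratinocyte and foreskin fibroblast co-culture exposed to chemicals for 24 h; MMP9 biomarker measured by ELISA, bidirectional fitting relative to DMSO; cytotoxicity tracked by SRB total protein staining in parallel cultures.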

Read-out in test [15]: CD40, CD40 (gene 958)
Put plainly: BSK_LPS_CD40: BioMAP Diversity Plus: LPS Assay for CD40 Biomarker Activity (AID 2283076). The following applies: primary human HUVEC with PBMC; actives raise or lower the signal. In short, it runs like this: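 ELISA readout of CD40 in HUVEC/PBMC co-culture (BSK_LPS system), 24 h post-dosing; bidirectional curve fit, DMSO baseline; parallel SRB total-protein staining for cytotoxicity.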

Read-out in test [16]: E-selectin (Homo sapiens) (UniProt P16581)
As to the kind of experiment: BSK_LPS_Eselectin: BioMAP Diversity Plus: LPS Assay for Eselectin Biomarker Activity (AID 2283077). As to conditions: primary human HUVEC with PBMC; actives raise or lower the signal. In short, it runs like this:
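ELISA readout of E-selectin, 24 h post-dose, HUVEC + PBMC co-culture (LPS system). Gain or loss of signal vs DMSO baseline, bidirectional fit.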

Read-out in test [17]: Interleukin-8 (IL8), CXCL8 (gene 3576)
As to the kind of experiment: BSK_LPS_IL8: BioMAP Diversity Plus: LPS Assay for Interleukin-8 (IL8) Biomarker Activity (AID 2283078). The following applies: primary human HUVEC with PBMC; actives raise or lower the signal. In short, it runs like this:
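HUVEC + PBMC co-culture, LPS-activated; test chemicals dosed, IL-8 read by ELISA at 24 h. Bidirectional curve fit vs DMSO baseline (gain or loss of signal).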

The nature of test [18]: BSK_LPS_SRB: Viability Assessment in the BioMAP Diversity Plus: LPS Assay (AID 2283079).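 Further: total protein by sulforhodamine B absorbance as a cytotoxicity measure; measured one day after compound addition; fitted in both directions against DMSO so loss or gain of signal counts.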 The following applies: primary human HUVEC with PBMC. In short, it runs like this:
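HUVEC + PBMC co-culture, LPS-stimulated; compound 24 h. 10% TCA fix, 0.1% SRB stain, A560. Bidirectional fit vs DMSO.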

Read-out in test [19]: urokinase plasminogen activator (uPA), PLAU (gene 5328)
As to the kind of experiment: BSK_KF3CT_uPA: BioMAP Diversity Plus: KF3CT Assay for urokinase plasminogen activator (uPA) Biomarker Activity (AID 2283075). As to conditions: primary human keratinocytes with fibroblasts; actives raise or lower the signal. In short, it runs like this:
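Primary human keratinocyte/foreskin fibroblast co-culture exposed to chemical; uPA measured by ELISA at 24 h. Bidirectional fit versus DMSO, with parallel SRB total-protein staining for cytotoxicity.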

Read-out in test [20]: Matrix Metallopeptidase 1 (MMP1), MMP1 (gene 4312)
Put plainly: BSK_hDFCGF_MMP1: BioMAP Diversity Plus: hDFCGF Assay for Matrix Metallopeptidase 1 (MMP1) Biomarker Activity (AID 2283064). The following applies: primary human foreskin fibroblasts; actives raise or lower the signal. In short, it runs like this: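 Primary human foreskin fibroblasts exposed to chemicals for 24 h; MMP1 measured by ELISA. Cytotoxicity tracked by SRB staining in parallel cultures; bidirectional fit relative to DMSO.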

E-selectin (Homo sapiens), sequence (P16581 whole entry, looked up): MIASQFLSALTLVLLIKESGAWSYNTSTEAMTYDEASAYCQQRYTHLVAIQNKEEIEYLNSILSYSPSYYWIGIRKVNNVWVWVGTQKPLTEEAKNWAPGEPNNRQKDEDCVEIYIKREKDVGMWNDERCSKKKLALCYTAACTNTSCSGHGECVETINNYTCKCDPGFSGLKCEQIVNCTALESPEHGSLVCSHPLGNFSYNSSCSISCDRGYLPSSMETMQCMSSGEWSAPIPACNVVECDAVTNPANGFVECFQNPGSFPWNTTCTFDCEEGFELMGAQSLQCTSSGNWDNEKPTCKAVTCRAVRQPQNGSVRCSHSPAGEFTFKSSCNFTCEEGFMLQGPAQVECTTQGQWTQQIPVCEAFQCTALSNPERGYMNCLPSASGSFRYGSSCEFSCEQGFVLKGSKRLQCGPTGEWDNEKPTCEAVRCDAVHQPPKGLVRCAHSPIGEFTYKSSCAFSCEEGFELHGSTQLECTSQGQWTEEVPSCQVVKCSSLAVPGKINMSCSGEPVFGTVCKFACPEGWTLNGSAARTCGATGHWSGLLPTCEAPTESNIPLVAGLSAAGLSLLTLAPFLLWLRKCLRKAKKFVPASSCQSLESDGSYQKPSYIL

For `CCOP(=S)(OCC)SCS(=O)(=O)CC`, the outcome in test [1], in test [2], in test [3], in test [4], in test [5] and in test [6] was inactive. Besides, the result in test [7], in test [8], in test [9], in test [10], in [11] and in test [12] was inactive. Moreover, the outcome in [13], in [14], in [15], in test [16], in test [17] and in test [18] was inactive.
With `Nc1cc2c3c(c1)C(c1ccccc1)=N[C@@H](NC(=O)c1cccnc1)C(=O)N3CC2`, the outcome in test [1], in test [2], in test [3], in [4], in test [5] and in test [7] was inactive. The outcome in [8], in [9], in test [10], in test [11], in [12] and in test [13] was inactive. The outcome in [14], in [19], in [15], in test [16], in [17] and in test [18] was inactive. Besides, the half-maximal activity concentration (AC50) – broadly, the concentration giving half of the maximal activity seen – in test [6] is 523 nM (active).
As to `O=S1(=O)OCC2C(CO1)C1(Cl)C(Cl)=C(Cl)C2(Cl)C1(Cl)Cl` (stereo not drawn), the result in [1], in test [2], in test [3], in test [4], in test [5] and in test [6] was inactive. Further, the result in [7], in [8], in test [9], in test [10], in [11] and in [13] was inactive. The outcome in test [14], in test [15], in [16], in test [17] and in [18] was inactive. Moreover, the AC50 in [12] was 35600 nM (active).
`C=CC(=O)OCC(CC)(COC(=O)C=C)COC(=O)C=C`: the AC50 was 2110 nM (active) in test [1]; 1320 nM (active) in test [2]; 1110 nM (active) in test [3]; 1400 nM (active) in [4]; 3850 nM (active) in test [20]; 1080 nM (active) in test [6]. In addition, the AC50 was 2160 nM (active) in [7]; 3170 nM (active) in [8]; 3150 nM (active) in [9]; 2160 nM (active) in test [10]; 5380 nM (active) in [11]; 2370 nM (active) in [12]. In addition, the AC50 was 2350 nM (active) in test [13]; 2340 nM (active) in test [14]; 1350 nM (active) in test [15]; 2930 nM (active) in [16]; 2430 nM (active) in test [18]. Besides, the outcome in [17] was inactive.
